From the supplement of paper PMC6897291

Test system: RIVA
Assay: growth inhibition by drug plus 177Lu-lilotomab satetraxetan (1 - RLU/untreated control) (fraction); higher = stronger inhibition
Conditions: 177Lu-lilotomab satetraxetan 0.5 ug/ml
Experimental: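 RIVA (RI-1) ABC-DLBCL cells were pretreated or not for 18 h with 0.5 ug/ml 177Lu-lilotomab satetraxetan (600 MBq/mg), washed and seeded (3000 cells/well) on 384-well plates pre-printed with the Selleck Cambridge Cancer Compound library. Viability was read by RealTime-Glo luminescence on days 3-6 after seeding. Effect = 1 - RLU/mean RLU of the 48 untreated no-drug control wells per plate; Bliss score = (M-E)/(1-Fa).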

SMILES	growth inhibition by drug plus 177Lu-lilotomab satetraxetan (10 nM, time (day): 3)	growth inhibition by drug plus 177Lu-lilotomab satetraxetan (10 nM, time (day): 4)	growth inhibition by drug plus 177Lu-lilotomab satetraxetan (10 nM, time (day): 5)	growth inhibition by drug plus 177Lu-lilotomab satetraxetan (10 nM, time (day): 6)	growth inhibition by drug plus 177Lu-lilotomab satetraxetan (100 nM, time (day): 3)	growth inhibition by drug plus 177Lu-lilotomab satetraxetan (100 nM, time (day): 4)	growth inhibition by drug plus 177Lu-lilotomab satetraxetan (100 nM, time (day): 5)	growth inhibition by drug plus 177Lu-lilotomab satetraxetan (100 nM, time (day): 6)
C=C1C[C@@H]2[C@H](CC[C@]3(C)C(=O)CC[C@@H]23)[C@@]2(C)C=CC(=O)C=C12 [Exemestane]	0.609	0.639	0.647	0.653	0.483	0.528	0.533	0.543
CC1=C2C[C@H]3[C@@H](CC=C4C[C@@H](O)CC[C@@]43C)[C@@H]2CC[C@]12O[C@@H]1C[C@H](C)CN[C@H]1[C@H]2C [Cyclopamine]	0.301	0.397	0.41	0.418	0.454	0.57	0.559	0.53
CC(O)(CS(=O)(=O)c1ccc(F)cc1)C(=O)Nc1ccc(C#N)c(C(F)(F)F)c1 (stereo not given) [Bicalutamide (Casodex)]	0.401	0.506	0.542	0.556	0.351	0.443	0.458	0.432
C[C@]12CCC(=O)C(O)=C1CC[C@@H]1[C@@H]2CC[C@]2(C)C(=O)CC[C@@H]12 [Formestane]	0.476	0.532	0.553	0.549	0.447	0.508	0.53	0.533
N.N.[Cl][Pt][Cl] [Cisplatin]	0.539	0.565	0.592	0.599	0.463	0.526	0.544	0.57
